Records with an inconclusive call do not appear. Activity calls are given as the source filed them. Calls come from the whole dose curve; as a rule, active = well fitted inhibition curve with a large enough effect; inconclusive = small, poorly fitted or top-dose-only effect; inactive = no such curve, though single readings can be large or run the other way.

The nature of this experiment: NS1 protein of Zika virus - qHTS assay to identify small molecule inhibitors in human HEK 293 cells (AID 1347053). Note: nearly all actives have a fitted effect of over 55% in size. The conditions noted are these: HEK293 ZIKV MR766 infection, NS1 TR-FRET, 24 h; series mostly up to 46.1 µM. The source says: National Center for Advancing Translational Sciences [NCATS]
Johns Hopkins University School of Medicine
The non-structural 1 (NS1) protein of zika virus is known to associate with the viral replication complex. This cell-based TR-FRET ZIKV NS-1 assay measures the increased NS-1 protein in human HEK 293 cells after a 24-hour Zika virus infection by a TR-FRET assay readout. A decrease in the Time-resolved fluorescence energy transfer (TR-FRET) signal in this assay by small molecule treatment indicates an inhibitory effect of the small molecule on the expression of Zika virus NS1 correlating with Zika virus replication.
HEK 293 cells were cultured in EMEM (ATCC, Cat. # 30-2003) medium with 10% fetal bovine serum (GE healthcare Life Sciences, Cat. # SH30071.03), and 1% Pen/Strep (Gibco, Cat. # 15140-122). Cells were seeded in the assay plate and incubated at 37 C with 5% CO2 for 20 hours. Compounds were added to cells and incubated for one hour before addition of ZIKV MR766 strain solution to cells (MOI = 0.5). After an incubation at 37 C for 24 hours, the reagent mixture of TR-FRET ZIKV NS1 assay using two anti-ZIKV NS1 antibodies was added to assay plates. The TR-FRET signals in assay plates were measured using an Envision plate reader (PerkinElmer). Data were normalized by using the cell-containing wells without ZIKV as a negative control (0% NS-1) and wells containing ZIKV infected cells as a positive control (100% NS-1 level).
(In general: In qHTS, concentration-response curves come from the screen itself.)
Consider `CCC(C)C(C)(COC(N)=O)COC(N)=O` (stereo not given), for which the compound was called inactive.
Consider `O=c1oc2ccccc2c(O)c1Cc1c(O)c2ccccc2oc1=O`, for which the compound was classed as inactive.
Under `CC(C)(C)NCC(O)c1ccccc1Cl` (stereo not given) stands “inactive”.
On to `O=c1c(C2CC(c3ccc(-c4ccc(Br)cc4)cc3)Cc3ccccc32)c(O)sc2ccccc12` (stereo not given), for which the call was inactive.
Under `COP(=S)(OC)Oc1cc(Cl)c(Cl)cc1Cl` stands “inactive”; under `COP(=S)(OC)Oc1ccc(S(=O)(=O)N(C)C)cc1`, “inactive”; under `C#C[C@]1(O)CC[C@H]2[C@@H]3CCC4=CC(=O)CC[C@]4(C)[C@H]3CC[C@@]21C`, “inactive”.
Turning to `O=C(N/N=C/c1ccc([N+](=O)[O-])o1)c1cc([N+](=O)[O-])cc([N+](=O)[O-])c1O`, the outcome was inactive.
With `COc1cccc(C(=O)CCN[C@@H](C)[C@H](O)c2ccccc2)c1`, the outcome was inactive.
Take `CCC(CC)(CNC(=O)CCCO)c1cccc(OC)c1`: the call was inactive.
In the case of `CC(C)(C)NCC(O)c1cc(Cl)c(N)c(C(F)(F)F)c1` (stereo not given), the compound was classed as inactive.
Take `O=C1c2ccccc2C(=O)C1C(=O)C(c1ccccc1)c1ccccc1`: the call was inactive.
Under `CCC1(c2ccc(N)cc2)CCC(=O)NC1=O` (stereo not given) stands “inactive”.
On to `O=C1CN=C(c2ccccc2)c2cc([N+](=O)[O-])ccc2N1`, for which the call was inactive.
`CCC(C)(C)c1ccc(O)cc1`: the result was inactive.
Take `CN(C)CCc1c[nH]c2cccc(OP(=O)(O)O)c12`: the compound was called inactive.
With `CN1CCC(O)(c2ccc(F)cc2)C(C(=O)c2ccc(F)cc2)C1` (stereo not given), the compound was called inactive.
On to `O=C1OC(CCN2CCCCC2)OC1(c1ccccc1)c1ccccc1` (stereo not given), for which the call was inactive.
On to `C#CC(O)(C=CCl)CC` (stereo not given), for which the call was inactive.
The entry for `CCOP(=S)(OCC)Oc1ccc2c(C)c(Cl)c(=O)oc2c1` is “inactive”; for `CCc1cc2c(s1)-n1c(C)nnc1CN=C2c1ccccc1Cl` it is “inactive”.
For `ClCCN1CCCC1`, the call was inactive.
Take `CN1CC[C@]23c4c5ccc(O)c4O[C@H]2[C@@H](O)CC[C@H]3[C@H]1C5`: the compound was classed as inactive.
As for `NNc1ccccc1`, the outcome was inactive.
Under `CCN(CC)C(=O)[C@@H]1C=C2c3cccc4[nH]cc(c34)C[C@H]2N(C)C1` stands “inactive”.
The entry for `CCN(CCO)CCn1c(Cc2ccccc2)nc2c1c(=O)n(C)c(=O)n2C` is “inactive”; for `CCCN(CCC)C(=O)Cc1c(-c2ccc(Cl)cc2)nc2ccc(Cl)cn12` it is “inactive”.
Under `CC(C)C[C@H](CN)CC(=O)O` stands “inactive”.
Take `c1ccc(CN2CCNCC2)cc1`: the compound was classed as inactive.
For `CCN[C@@H](C)Cc1cccc(C(F)(F)F)c1`, the result was inactive.
As to `CC(C)c1cccc(C(C)C)c1O`, the result was inactive.
For `C[C@]12CCC(=O)C=C1CC[C@@H]1[C@@H]2CC[C@@]2(C)[C@H]1CC[C@]2(C)O`, the outcome was inactive.
In the case of `O=C(O)CCCc1ccc(N(CCCl)CCCl)cc1`, the result was inactive.
Turning to `C=CCC1([C@H](C)CCC)C(=O)NC(=O)NC1=O`, the result was inactive.
Turning to `O=C(O)c1ccc(=O)[nH]c1`, the call was inactive.
Under `CCC1(c2ccccc2)C(=O)N(COC)C(=O)N(COC)C1=O` stands “inactive”; under `CC(C)(N)Cc1ccccc1Cl`, “inactive”; under `CC(C(=O)c1ccccc1)N(C)C` (stereo not given), “inactive”.
The entry for `COC1CC(=C(c2cccs2)c2cccs2)C[N+](C)(C)C1` (stereo not given) is “inactive”.
Under `COC(=O)[C@@H](N)CCCN/C(N)=N/[N+](=O)[O-]` stands “inactive”.

Values taken from PubChem BioAssay (NCATS).
